About 13,000 (27%) of roughly 48,000 compounds showed an effect of 50% or more. This is one part of the list.
tested on: Wolbachia pipientis; assay: Anti-Wolbachia Cell-Based Screen; format: functional; design: scale not given: in the data most compounds retested in dose-response had high values; conditions: 5 µM

Point of comparison: O=C(NCc1cccnc1)[C@@H]1C[C@H]2[C@H](CCN2c2ncccn2)O1.O=C(O)C(F)(F)F.O=C(O)C(F)(F)F, “Percent Effect” value -20.81%. Against it:
- CCN(Cc1noc(CC(C)C)n1)Cc1ncccc1C(=O)O — higher, 0.41%
- O=C(Cc1ccc(F)cc1)NCC(O)(c1cccs1)C1CC1 (configuration not stated) — higher, -8.989%
- O=C(c1ccccc1-c1nc[nH]n1)N1CCOC(C(F)(F)F)C1 (configuration not stated) — higher, -3.819%
- O=C(c1ccnc(N2CCOC(c3ccc(Cl)cc3)C2)c1)N1CCCC1 (configuration not stated) — higher, 5.063%
- O=C(c1ccnc(N2CCOC(C(F)(F)F)C2)c1)N1CCCC1 (configuration not stated) — higher, 104.2%
- Cc1cc(N2CCOC(C(F)(F)F)C2)nc(-c2ccccc2O)n1 (configuration not stated) — higher, 0.367%
- O=C(c1ccnc(N2CCOC(C(F)(F)F)C2)c1)N1CCOCC1 (configuration not stated) — higher, 126.7%
- CCCOC1CCCN(C(=O)c2ccnc(N3CCN(C)CC3)c2)C1 (configuration not stated) — higher, -2.412%
- FC(F)(F)C1CN(c2nc(-c3ccccc3)no2)CCO1 (configuration not stated) — higher, 1.85%
- CN1CCN(C(=O)c2ccnc(N3CCOC(C(F)(F)F)C3)c2)CC1 (configuration not stated) — higher, 130.4%
- O=C(c1ccc(-c2nc[nH]n2)cc1)N1CCOC(C(F)(F)F)C1 (configuration not stated) — higher, 16.44%
- N#CC(NC(=O)CC1CCSCC1)c1cnn(-c2ccccc2)c1 (configuration not stated) — higher, -2.178%
- O=C(c1cccc(O)c1)N1CCN(Cc2nnc(C3CCC3)o2)CC1 — higher, 6.828%
- CC(=O)N1CC[C@@H]2O[C@H](C(=O)Nc3nc(C)cs3)C[C@@H]21 — higher, 101%
- CS(=O)(=O)N1CC[C@H]2O[C@@H](C(=O)NCc3ccco3)CC[C@H]21 — higher, -0.8352%
- Cc1csc(NC(=O)[C@@H]2C[C@H]3[C@H](CCN3S(C)(=O)=O)O2)n1 — higher, 118.9%
- CN1CCC(NC(=O)[C@H]2CC[C@@H]3[C@@H](CCN3c3ncccn3)O2)CC1.O=C(O)C(F)(F)F.O=C(O)C(F)(F)F — higher, 7.6%
- CS(=O)(=O)N1CC[C@H]2O[C@H](C(=O)NCc3cccnc3)CC[C@H]21 — higher, -7.533%
- CNC(=O)[C@@H]1CC[C@@H]2[C@@H](CCN2C(=O)N(C)C)O1 — higher, -10.15%
- Cc1csc(NC(=O)[C@@H]2C[C@H]3[C@H](CCN3c3ncccn3)O2)n1.O=C(O)C(F)(F)F — higher, 118%
- CC(=O)N1CC[C@@H]2O[C@@H](COCc3csc(C)n3)CC[C@@H]21 — lower, -30.94%
- NC(=O)CCn1ccc(NC(=O)c2ccc(Br)o2)n1 — higher, -16.68%
- O=C(NCC1(N2CCOCC2)CCSC1)Nc1ccc(F)cc1 (configuration not stated) — higher, -9.419%
- CCCOc1ccccc1CCCNc1ncnc2oc(C)nc12 — higher, -6.613%
- CCc1nccc(CN2CCC(CNC(=O)c3occc3C)C2)n1 (configuration not stated) — higher, -2.673%
- CC(N1CCN(C(=O)NCc2cccc(C#N)c2)CC1)C(F)(F)F (configuration not stated) — higher, -0.6976%
- CC(C)Nc1ncnc2c1CCN(C(=O)[C@H]1CCCO1)CC2 — higher, 89.47%
- O=C(c1ccnnc1)N1CCc2ncnc(C3CCOC3)c2CC1 (configuration not stated) — higher, -19.12%
- O=C(C1CCCCO1)N1CCc2ncnc(NCc3ccon3)c2CC1 (configuration not stated) — higher, -8.792%
- CCN(C)c1ncnc2c1CCN(C(=O)[C@H]1CCCO1)CC2 — higher, 4.637%
- O=C(C1CCCCO1)N1CCc2ncnc(NCCO)c2CC1 (configuration not stated) — higher, -13.54%
- O=C([C@H]1CCCO1)N1CCc2ncnc(C3CC3)c2CC1 — higher, 109.2%
- CCCN(C)C(=O)c1cc(Br)cc(S(=O)(=O)N2CCOCC2)c1F — higher, 6.063%
- Cc1nnc(N2CCCC3(CN(c4cccc(F)c4)CCO3)C2)o1 (configuration not stated) — higher, -14.38%
- O=C(NCCN1CCOCC1)c1cc(Cl)c2c(c1)OCCCO2 — higher, 12.84%
- CCn1c(CN2CCOC(Cn3cncn3)C2)nc2c(F)cccc21 (configuration not stated) — higher, -6.661%
- Cc1ccc(C(CNCC2CC2)N2CCOCC2)s1 (configuration not stated) — higher, -12.57%
- Cc1cccc2nc(C(=O)N3CCC(Nc4cccnn4)CC3)cn12 — higher, -6.08%
- CC(Cn1cccn1)C(=O)N1CCC(Nc2cccnn2)CC1 (configuration not stated) — higher, -6.529%
- O=C(c1ccc(-c2cnco2)cc1)N1CCC(Nc2cccnn2)CC1 — higher, 107%
- CNC(=O)c1ccc(C(=O)N2CCC(Nc3cccnn3)CC2)cn1 — higher, 119%
- CC(C(=O)N1CCC(Nc2cccnn2)CC1)n1ccnc1 (configuration not stated) — higher, 3.754%
- O=C(c1ccc(-n2cnnc2)cc1)N1CCC(Nc2cccnn2)CC1 — higher, 87.89%
- CC(C(=O)N1CCC(Nc2cccnn2)CC1)n1cccn1 (configuration not stated) — higher, 60.47%
- CCOC(C)c1nc(Cn2cc(C(=O)NC)ccc2=O)cs1 (configuration not stated) — higher, -7.956%
- Cc1ccc(NC(=O)N2CCOC(C)(c3cnn(C)c3)C2)c(C)c1 (configuration not stated) — higher, 16.86%
- COc1cc2c(cc1OC)S(=O)(=O)N(Cc1cc(C)on1)C2=O — higher, -6.413%
- N#Cc1c(Cl)nsc1N1CCN(CC2CCCCC2)CC1 — higher, 3.475%
- Cc1cccc(-n2nc(CC(C)C)nc2CCn2ccc(=O)[nH]c2=O)c1 — higher, 22.44%
- O=C(c1ccccc1-n1cccn1)N1CCC(Nc2cccnn2)CC1 — higher, 157.4%
- O=C(c1ccc(NC2CC2)nc1)N1CCC(Nc2cccnn2)CC1 — higher, 118.5%
- O=C(c1ccsc1)N1CCC(c2nnc(C3CC3)o2)CC1 — higher, 116.7%
- O=C(c1ccccn1)N1CCC(Nc2cccnn2)CC1 — higher, 18.78%
- O=C(c1ccccc1-n1cccn1)N1CCCN(c2cccnn2)CC1 — higher, -6.198%
- O=C(c1ccc(-n2cccn2)nc1)N1CCC(Nc2cccnn2)CC1 — higher, -1.733%
- O=C(c1ccncc1)N1CCCN(Cc2nnc(C3CC3)o2)CC1 — higher, -12.73%
- O=C(c1ccc(O)nc1)N1CCC(Nc2cccnn2)CC1 — higher, 95.42%
- FC(F)(F)c1ccc(-n2ccnc2-c2cc3n(n2)CCNC3)cn1 — higher, 0.08182%
- CCS(=O)(=O)c1ccccc1N1CCC(NC(=O)NC2CCCC2)CC1 — higher, -4.776%
- O=C(c1ccsc1)N1CCC(Nc2cccnn2)CC1 — higher, 95.56%
- O=C(c1ccoc1)N1CCC(Nc2cccnn2)CC1 — higher, 90.61%

— ChEMBL document CHEMBL3988442, “University of Dundee, Small-Polar-MMV Screening Library” (2021)
